From the OligoGym collection

Biological target: HMP19
Experiment: pooled miR-30 sensor sort-seq; sequence = guide strand
Settings: shRNA
Further: reference of the scale not given here.

**Q.** How did the sensor-assay potency score (higher = more potent) turn out when TCTTGTCTTCACAATCACCTTT was run?
**A.** -0.0794

**Q.** Which sensor-assay potency score (higher = more potent) does the source give for TAAACCACCAGGAACACGATGC here?
**A.** -0.408

**Q.** How did the sensor-assay potency score (higher = more potent) turn out when TTCTTGTCTTCACAATCACCTT was run?
**A.** -1.21

**Q.** How did the sensor-assay potency score (higher = more potent) turn out when TACAGTGTTGTCTTGTAACTGG was run?
**A.** -0.189

**Q.** TTGGTTCCCTTCTCGCTGGGGT was tested. Which sensor-assay potency score (higher = more potent) did it give?
**A.** 0.36

**Q.** How did the sensor-assay potency score (higher = more potent) turn out when TTCACAATCACCTTTTCTGGAG was run?
**A.** -0.586

**Q.** With TATCGGTTCAGACAACTCCAGC as the sequence, how does the sensor-assay potency score (higher = more potent) read?
**A.** -1.43

**Q.** For TAAGTGATTAACCTCCAAGGGA, which sensor-assay potency score (higher = more potent) is on record?
**A.** -0.21

**Q.** How did the sensor-assay potency score (higher = more potent) turn out when TTGTACATGAGCCTGACTCGGC was run?
**A.** -0.338

**Q.** With TTATAGACGAATCCCTCTGGGC as the sequence, how does the sensor-assay potency score (higher = more potent) read?
**A.** -0.74

**Q.** For TTCGGCACCCGGAACTTCCCTT, which sensor-assay potency score (higher = more potent) is on record?
**A.** -0.311

**Q.** How did the sensor-assay potency score (higher = more potent) turn out when TTGTTCTTCTGTTCCGGCTGAT was run?
**A.** 0.313

Biological target: HMX2
Experiment: as above
Settings: shRNA

**Q.** With TGTATAGGTTGTAGAGAGGTAA as the sequence, how does the sensor-assay potency score (higher = more potent) read?
**A.** -0.622

**Q.** For TGAAGCTGGAGACGCCACCGGC, which sensor-assay potency score (higher = more potent) is on record?
**A.** -0.77

**Q.** How did the sensor-assay potency score (higher = more potent) turn out when TTCTCTTCTTTAAAGTCCGAGT was run?
**A.** -1

**Q.** With TCCGAGGACACGGACAGGCTGC as the sequence, how does the sensor-assay potency score (higher = more potent) read?
**A.** -1.46

**Q.** For TTAAAGTCCGAGTGCGAAGGAG, which sensor-assay potency score (higher = more potent) is on record?
**A.** -0.61

**Q.** For TGGAACCAAGTCTTTACCTGGG, which sensor-assay potency score (higher = more potent) is on record?
**A.** -0.326

**Q.** For TCGAGCTGGTACACCTGGCTGC, which sensor-assay potency score (higher = more potent) is on record?
**A.** -0.393

**Q.** With TTTCTCTTCTTTAAAGTCCGAG as the sequence, how does the sensor-assay potency score (higher = more potent) read?
**A.** -0.831

**Q.** With TAAAGTCCGAGTGCGAAGGAGA as the sequence, how does the sensor-assay potency score (higher = more potent) read?
**A.** -1.28

**Q.** How did the sensor-assay potency score (higher = more potent) turn out when TTCTTTAAAGTCCGAGTGCGAA was run?
**A.** -1.59

**Q.** Which sensor-assay potency score (higher = more potent) does the source give for ATGGACTGGATGGTGAAGCTGG here?
**A.** -1.05

**Q.** With TCTTCTTCTTGGCCGCGCCGGC as the sequence, how does the sensor-assay potency score (higher = more potent) read?
**A.** -1.36
